Assay outcomes deposited in PubChem BioAssay by Center for Chemical Genomics, University of Michigan.
This is a sample that favours compounds with a hit; in the whole collection about 0.86% have one here.
TAR Tat displ – HIV-1 TAR-Tat binding disruption; HIV-1 TAR RNA, Tat peptide displacement FRET; hits give high values; z-score (no concentration beside the values); actives 0.6% (n = 100,000); AID 1259389; active = z-score of 3 or more in at least 2 runs
CDC25B CDK2 inh – human CDC25B-CDK2/CyclinA binding inhibition. HTRF CDC25B-CDK2/CyclinA binding, anti-His/anti-Flag; hits give high values. AID 1259370. actives 0.72% (n = 94,000). P30305+P24941. z-score (no concentration beside the values); in the data active = z-score above about 3.2
Starred values were filed as active, the others as inactive; . = no result given.

SMILES	TAR Tat displ	CDC25B CDK2 inh
Cc1cc(C)nc(SCCS(=O)(=O)Cc2ccc(Cl)cc2)n1	.	-1.79
Cc1cccc(N2CCN(S(=O)(=O)c3c(C)nc4sccn4c3=O)CC2C)c1 (stereo unspecified)	-0.7	-0.82
N#Cc1c(SCC(=O)NCC2CCCO2)nc2c(c1-c1ccco1)CC/C2=C/c1ccco1 (stereo unspecified)	20.4*	.
O=C(O)c1c[nH]c2c(ccc3ccccc32)c1=O	9.31*	1.75
CSc1ccc(C2CC(=O)N3CN(c4ccccc4C)CSC3=C2C#N)cc1 (stereo unspecified)	0.58	14.6*
CCOC(=O)c1nc(N)c(=O)n(-c2ccc(C)cc2)n1	.	-7.1
CC1=NS(=O)(=O)c2cc(S(=O)(=O)Nc3cc(Cl)ccc3C)ccc2N1	-4.04	.
O=C1C2C3c4ccccc4C(CO)(c4ccccc43)C2C(=O)N1c1ccccc1Cl (stereo unspecified)	-1.12	-1.1
Cc1ccccc1C1CCCN1C(=O)c1cnn2c(C(F)(F)F)cc(-c3ccco3)nc12 (stereo unspecified)	0.6	-1.29
COC(=O)c1[nH]c2sc3c(c2c1N)CCCC3	6.97*	14.2*
Cc1nonc1NC(=O)Nc1ccncc1	-0.99	9.17*
CSc1ccccc1NC(=S)Nc1ccc(Cl)cc1	.	-1.53
COC(=O)c1cc2oc(C)cc2n1Cc1nc(-c2ccc(Cl)cc2)oc1C	-0.93	-1.64
Nc1ccc2nc(SCC(=O)Nc3ccc4nc(SCC(=O)NC5CC5)sc4c3)sc2c1	.	19.1*
O=C(CCc1nc2sc3c(c2c(=O)[nH]1)CCCCC3)NCCN1CCOCC1	5.5*	.
COC(=O)CSc1nc(C)cc(C)n1	0.56	-0.29
O=C(Nc1cccc(Cl)c1)c1cnn(-c2ccc([N+](=O)[O-])cc2)c1C(F)(F)F	.	1.23
Cc1cc(NC(=O)CSc2nnc3cc(C)c4ccccc4n23)no1	.	-0.62
CCC(CO)Nc1nc(C)nc2sc3c(c12)CCC3 (stereo unspecified)	.	-0.5
Cc1cc(C)n(CC(C)O)c(=O)c1C#N (stereo unspecified)	0.95	15.5*
CCCCN1C(=O)C(O)(CC(=O)c2ccc(C(C)C)cc2)c2ccccc21 (stereo unspecified)	-0.21	-0.27
O=C(O)c1ccccc1SC(C[N+](=O)[O-])c1ccco1 (stereo unspecified)	.	-2.05
CCOC(=O)N1CCc2c(sc3c2C(=O)NC(c2ccc(OC)cc2)N3)C1 (stereo unspecified)	-2.76	16.1*
O=C1CC(C(=O)Nc2ccc(Cl)cc2)n2ncnc2N1 (stereo unspecified)	0.9	3.92*
Cc1c(Cl)ccc2c(=O)c(C(=O)O)c[nH]c12	1.26	-1.52
SMILES	TAR Tat displ	CDC25B CDK2 inh
Cn1c(=O)c(=O)n(C)c2cc(S(=O)(=O)N3CCc4ccccc4C3)ccc21	-0.55	-3.3
O=C(O)c1ccc2nc(-c3ccco3)c(-c3ccco3)nc2c1	51.4*	.
COc1ccc(-c2oc3cc(O[C@H]4O[C@H](CO)[C@@H](O)[C@H](O)[C@H]4O)c(OC)c(O)c3c(=O)c2OC)cc1O	2.34	.
CCCc1nnc(SCc2cc(=O)c3c(C)cc(C)cc3[nH]2)n1C	-0.93	.
O=c1[nH]nc(-c2ccccc2)c2c1Nc1nnnn1C2c1ccc(Br)cc1 (stereo unspecified)	0.81	1.89
COc1cc(NC(=O)COc2ccc(-n3cnnn3)cc2)c(OC)cc1Cl	4.6*	-8.25
O=c1[nH]c2ccc([N+](=O)[O-])cc2s1	.	-1.23
Cc1ccc(CSc2nc(-c3cccs3)nc3cc(=O)[nH]n23)cc1	0.81	.
COC(=O)c1sc2ccccc2c1Cl	1.89	1.34
O=C(NCC1CCCO1)c1c(O)nc2ccccn2c1=O (stereo unspecified)	0.55	-0.7
O=C(NCC(c1ccco1)N1CCCC1)c1cc(=O)c2ccccc2o1 (stereo unspecified)	-0.14	-1.48
COCCNC(=O)Nc1cc2ccc(OC)cc2n1C	0.06	-0.97
O=C(Cn1cnc2sc3c(c2c1=O)CCCC3)NCC(=O)N1CCN(c2ccc(F)cc2)CC1	1.2	-2.73
C(=C\CSc1ccccn1)/CSc1ccccn1	.	-1.31
Cc1ccc(/C=C/c2nn3c(-c4ccncc4)nnc3s2)cc1	-1.16	-2.08
COc1cc2c(NC3CCN(C)CC3)cc(N3CCCCN(C)CC3)cc2cc1OCCOCCN(C)C	8.27*	.
COc1ccc(C2CC(=O)N3CN(CCCc4ccccc4)CSC3=C2C#N)cc1OC (stereo unspecified)	0.56	5.85*
CSc1c(CC(=O)O)n(Cc2ccccc2)c2ccccc12	1.6	-0.27
Cc1ccc(C2CC(=O)N3CN(CCC(C)C)CSC3=C2C#N)cc1 (stereo unspecified)	-2.14	5.21*
FC(F)(F)C(=C(SSCc1ccccc1)C(F)(F)C(F)(F)F)C(F)(F)F	.	4.34*
Cc1c(C(=O)O)sc2ncnc(NCCC3=CCCCC3)c12	6.61*	.
COc1cc(-c2oc3cc(O)cc(O)c3c(=O)c2OC[C@@H]2OC(O[C@@H]3O[C@@H](C)[C@H](O)[C@@H](O)[C@H]3O)[C@@H](O)[C@H](O)[C@@H]2O)ccc1O (stereo partly specified)	4.95	.
CCCN(CCC)C(=O)c1noc2c1COc1ccccc1-2	1.09	-1.8
S=c1[nH]nc(Cc2ccsc2)o1	.	-1.86
COc1ccc(Cc2nnc3sc(/C=C/c4ccco4)nn23)cc1	8.35*	2.15
SMILES	TAR Tat displ	CDC25B CDK2 inh
COc1ccc(COCC(O)CNC2Cc3ccccc3C2)cc1 (stereo unspecified)	.	-0.49
Nc1ccccc1SC/C=C/CSc1ccccc1N	.	14.9*
Cc1cccc(N2CCN(c3cc(C(=O)O)c4cc(N)ccc4n3)CC2C)c1 (stereo unspecified)	6.55*	.
Cn1nnnc1SCCNCc1c(OCc2ccccc2F)ccc2ccccc12	0.1	-0.91
CC(=O)Oc1cc2c(C(=O)NC3CCS(=O)(=O)C3)c(C)oc2c2ccccc12 (stereo unspecified)	-7.68	9.98*
Cc1cccc(N2CSC3=C(C#N)C(c4ccc(C)o4)CC(=O)N3C2)c1 (stereo unspecified)	-1.01	-0.48
C=CCn1c(=O)c(C(=O)Nc2cccnc2)c(O)c2ccccc21	1.34	5.07
CC1=C(C#N)c2nc(N)c(C#N)c(C)c2/C1=C/c1ccc(-c2ccc(C(=O)O)c(Cl)c2)o1	.	5.09*
O=C(Nc1ccc(F)cc1F)c1cccn1-c1nnc(N2CCCCC2)s1	-0.6	.
CCOC(=O)CN1CSC2=C(C#N)C(c3ccc(Cl)cc3)CC(=O)N2C1 (stereo unspecified)	3.29	3.76*
O=c1ccc(-c2ccc(S(=O)(=O)Nc3ccc(Cl)cc3F)o2)n[nH]1	2.11	.
COc1ccccc1-c1cc(C(=O)O)c2ccccc2n1	-3.65	-0.81
Clc1ccccc1-c1ccc(-c2nn3c(-c4ccco4)nnc3s2)o1	0.54	15.2*
O=C1CC(c2ccccc2)=Nc2cccnc2N1	-2.32	2.56
N#CC1=C2SCN(c3ccc(Br)cc3)CN2C(=O)CC1c1ccccc1 (stereo unspecified)	-5	5.95*
CCOc1ccc(N2CSC3=C(C#N)C(c4ccc(C)o4)CC(=O)N3C2)cc1 (stereo unspecified)	0.86	3.39*
CCc1cc(N2CCN(c3cc(C)ccc3C)CC2)n2ncnc2n1	1.42	-0.56
Cc1nnc(N2C(=O)C(O)=C(C(=O)c3ccco3)C2c2ccccc2)s1 (stereo unspecified)	-2.11	-1.77
O=C(Cn1ncc2c1-c1ccccc1OC2)N1CCc2ccccc2C1	-0.45	-0.62
